Shiga inhibitor: Shiga toxin inhibition | Vero cells, Shiga toxin protein synthesis inhibition reporter | hit rate 9.2% among 290,000 | AID 2315 | inhibition, % at 38.7 µM; in the data active = inhibition mostly above about 28%, no sharp cut-off; inactive = mostly below about 43%; also: 0% is about no effect
AmpC detergent: blocks E. coli AmpC beta-lactamase in detergent assay. AmpC hydrolysis of nitrocefin, absorbance 480 nm, 0.01% Triton. Potency, µM (doses to about 114 µM), inactives show top-dose activity change, negative = inhibition, usual class: inhibitors. hit rate 0.041% among 370,000;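 also: potency is read from the fitted curve at half-maximal effect; 0% = no-compound wells and -100% = no-enzyme wells; nearly all actives have a fitted effect of over 25% in size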
Target sequence (P00811 whole entry, looked up): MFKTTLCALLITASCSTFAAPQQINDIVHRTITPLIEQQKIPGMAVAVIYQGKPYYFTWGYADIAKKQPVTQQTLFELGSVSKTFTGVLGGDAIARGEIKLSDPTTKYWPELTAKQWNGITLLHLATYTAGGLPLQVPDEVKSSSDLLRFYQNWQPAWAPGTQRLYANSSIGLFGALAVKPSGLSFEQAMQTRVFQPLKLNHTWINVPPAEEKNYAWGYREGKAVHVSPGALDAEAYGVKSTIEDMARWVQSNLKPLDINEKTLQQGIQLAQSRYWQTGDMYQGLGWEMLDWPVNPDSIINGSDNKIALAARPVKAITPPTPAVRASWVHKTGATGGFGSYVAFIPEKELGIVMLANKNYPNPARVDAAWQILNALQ
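AmpC (5.3 nM in the dispensed reagent) in 20 mM phosphate pH 7.0 with 0.01% (detergent screen) or 0.0001% Triton X-100 was preincubated with compounds for 15 min at room temperature. Nitrocefin was then added from an 800 uM solution, and hydrolysis was followed at 480 nm.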
SARS PLP yeast: blocks SARS-CoV papain-like protease in a yeast assay. Potency, µM (highest dose often 32.9 µM), inactives show top-dose activity, positive = growth rescue, most hits filed as activators. S. cerevisiae expressing SARS-CoV PLpro, growth rescue. hit rate 0.19% among 330,000. AID 485353; calls by dose curve; also: potency is read from the fitted curve at half-maximal effect; 0% is about no effect; nearly all actives have a fitted effect of over 55% in size
AMA1 RON2 block: inhibitors of Plasmodium falciparum AMA1-RON2 interaction | AlphaScreen AMA1-biotinylated RON2 peptide binding | Potency, µM (doses to about 58.2 µM), for inactives: at the highest dose activity change, negative = inhibition, most hits filed as inhibitors | hit rate 0.2% among 360,000;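 also: potency is read from the fitted curve at half-maximal effect; 0% = vehicle wells and -100% = peptide control; nearly all actives have a fitted effect of over 45% in size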
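AMA1 (3D7) with his tag at 25 nM final met compounds first, then biotinylated RON2 peptide at 25 nM; detection used donor plus acceptor beads, 10 µg/mL apiece, read by AlphaScreen after 30 min at room temperature.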
CHX counter: counter-screen for Shiga toxin inhibitors: cycloheximide protein synthesis inhibition; max response, %; cell reporter, cycloheximide protein synthesis inhibition counterscreen; hit rate 12% among 300,000; in the data active = max response mostly above about 13%, no sharp cut-off; inactive = mostly below about 14%; also: read at 38.3 µM for the half of the compounds with a filed dose; 0% is about no effect
AmpC no deterg: blocks E. coli AmpC beta-lactamase in detergent-free assay. P00811. AmpC nitrocefin hydrolysis, absorbance 480 nm, 0.0001% Triton. Potency, µM (doses to about 57.1 µM), for inactives: top-dose activity change, negative = inhibition, usual class: inhibitors. hit rate 0.52% among 330,000;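 also: potency is read from the fitted curve at half-maximal effect; plate controls were no compound for no effect and no enzyme for full effect; nearly all actives have a fitted effect of over 20% in size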
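AmpC (5.3 nM in the dispensed reagent) in 20 mM phosphate pH 7.0 with 0.01% (detergent screen) or 0.0001% Triton X-100 was preincubated with compounds for 15 min at room temperature. Nitrocefin was then added from an 800 uM solution, and hydrolysis was followed at 480 nm.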
* = called active by the depositor; ? = inconclusive; · = no result shown. The sample as a whole holds a higher share of hits than the screen did. Unless noted, calls follow the shape of the dose curve; as a rule, active = well fitted curve in the direction sought with a large enough effect; inconclusive = small, poorly fitted or top-dose-only effect, or another doubt; inactive = no such curve, though single readings can be large; an effect the other way counts as inactive or inconclusive.

SMILES | Shiga inhibitor | AmpC detergent | SARS PLP yeast | AMA1 RON2 block | CHX counter | AmpC no deterg
O=C(Nc1cccc(-c2cn3ccccc3n2)c1)c1cc2ccccc2oc1=O | 71* | -2% | -5% | 5% | 59* | -17%
Cc1oncc1-c1csc(-c2ccccc2)n1 | 64* | ? | -4% | 6% | 51* | -37%
O=C(Nc1ccc2c(c1)CCC2)c1c(F)cccc1Cl | 112* | -5% | 3% | 29% | 54* | -24%
CCCNC(=O)C1CN(S(=O)(=O)c2ccccc2)CCN1S(=O)(=O)c1ccccc1 (stereo not drawn) | -3 | 0% | -1% | 2% | 1 | -5%
C(=N\n1cnnc1)/c1ccc(OCc2ccccc2)cc1 | 62 | -13% | -8% | -5% | 24* | -5%
CCCSc1sc(C(=O)OC)c(-c2cccs2)c1C#N | -1 | ? | 1% | 7% | 1 | -21%
CN(Cc1cn[nH]c1-c1ccc(-c2ccccc2)cc1)CC1CCOCC1 | 38 | 1% | -2% | 10% | 17* | 27%
CCOC(=O)c1[nH]c2ccc(OC)cc2c1NC(=O)c1cccc(OC)c1 | -8 | ? | -5% | -25% | 3 | 13%
Cc1[nH]c2ccccc2c1/C=C(\C#N)C(=O)NC1CC1 | 129* | ? | 1% | -1% | 55* | -23%
CCCn1c(=N)n(CC(=O)c2ccc(OCC(=O)OC)cc2)c2ccccc21 | · | · | · | 1% | · | ·
O=C(CN1CCC(C(=O)c2ccc(F)cc2)CC1)Nc1ccc(F)cc1 | -6 | -1% | -5% | -4% | -4 | 1%
CCOC(=O)[C@]12CCCC=C1N(Cc1ccc(Cl)cc1Cl)C(=O)[C@H](CC(=O)NCCCOC)C2 | · | · | · | 56% | · | ·
COc1cccc(N2CCN(C(=O)CCC(=O)c3ccc(Cl)s3)CC2)c1 | · | -12% | 5% | -10% | · | 6%
O=C(c1ccc(-c2ccccc2)c(F)c1)C1CCCN(CCO)C1 (stereo not drawn) | 68 | 3% | 0% | 1% | 15* | 41%
COc1ccc(N/N=C(/C(C)=O)N2CCCc3ccccc32)cc1 | 43 | -5% | 0% | 16µM* | 11 | -10%
CCn1nc(NC(=O)c2ccncc2)c2cc3cc(C)ccc3nc21 | -2 | -1% | 10% | 10% | 4 | 93%
Cc1ccc2c(c1)C(=O)C(=O)N2CCCOc1ccccc1 | 26 | -4% | -3% | -13% | 14* | -20%
O=C(Nc1ccc(NC(=O)c2ccccn2)cc1)C(=O)Nc1ccc2c(c1)OCCO2 | 62 | 10% | 0% | -2% | 8 | 1%
Cc1c(Cl)cccc1NC(=S)N(Cc1cccnc1)Cc1ccccc1Cl | -12 | 1% | -15% | 0% | -2 | -4%
Cc1cccc2c(N=NC(=O)C(C)n3cnc4ccccc4c3=O)c(O)[nH]c12 (stereo not drawn) | · | · | · | -21% | · | ·
CN(C)C(=O)C#Cc1ccccc1 | 2 | -6% | 0% | 1% | -4 | 27%
O=C(c1ccccc1)c1ccc2c(c1)OCCOCCOCCO2 | 49* | -2% | -1% | 2% | 14* | 4%
CCC(C)(C)NC(=O)C(c1ccc(F)cc1)N(CCOC)C(=O)CCC(=O)Nc1nccs1 (stereo not drawn) | -11 | 6% | 0% | -8% | 1 | 17%
Cc1cc(CN2C(=O)c3ccccc3C2=O)no1 | -14 | -8% | 4% | -23% | -2 | -14%
S=C(NCc1ccccc1)NCc1cccc(Cl)c1 | -4 | -2% | ? | -3% | 13 | -50%
SMILES | Shiga inhibitor | AmpC detergent | SARS PLP yeast | AMA1 RON2 block | CHX counter | AmpC no deterg
CNC(=S)NNC(=O)c1ccc(=O)n(Cc2ccc(Cl)cc2Cl)c1 | 27 | 2% | 0% | 105% | -4 | -19%
Cc1csc(NC(=O)CCC(=O)N(CC(=O)NC2CCCC2)c2ccccc2)n1 | -10 | -9% | -4% | 19% | 1 | 12%
C=CCNc1ncnc2c1ncn2C1OC(CO)C(O)C1O (stereo not drawn) | -12 | 2% | -10% | -14% | -3 | -3%
Cc1ccc(CSCC(=O)Nc2ccccc2F)cc1 | 68* | ? | 0% | 11% | 25* | -20%
O=c1[nH]c(COc2ccc(Cl)cc2Cl)nc2ccccc12 | 41* | -4% | -2% | 1% | 38* | -23%
O=C(CCc1ccccc1)Nc1nccs1 | · | -14% | 2% | -9% | 20* | -16%
Cc1cc(C(=O)NN=C(CCC(=O)O)c2cccs2)c(C)o1 | · | · | 4% | 70% | · | -36%
CCCN1CN(Cc2ccco2)c2nc3ccccc3n2C1 | 49 | -2% | 10% | -8% | 36* | 4%
CCOc1cccc(C2/C(=C(/O)c3ccc4c(c3)CC(C)O4)C(=O)C(=O)N2Cc2cccnc2)c1 (stereo not drawn) | 13 | 2% | 21% | -3% | 3 | -27%
COc1cc(NC(=O)c2ccno2)cc(C(=O)Nc2cccc(C(F)(F)F)c2)c1 | -7 | -2% | -5% | 1% | -3 | 15%
C[C@H](NC(=O)c1nc[nH]c1C(=O)NCCCCCNC(=O)OC(C)(C)C)C(=O)OC(C)(C)C | 57* | -2% | -1% | 66% | 31* | 120%
CC(=O)Nc1cccc(C(=O)/C=C/c2cccs2)c1 | 82* | ? | -37% | -3% | 54* | -17%
COc1ccc(-c2nnc(SCC#N)o2)cc1 | 37 | 2% | -6% | -6% | 15* | -12%
O=C(COC(=O)c1cc(-c2ccccc2)nc2ccccc12)c1ccc(Br)cc1 | · | 5% | · | · | · | ·
Cc1c(C(=O)Nc2cnccn2)oc2ccccc12 | 61* | -13% | 4% | 18% | 28* | -15%
CN1CCN(CCC(=O)Nc2ccc3c(c2)OCO3)CC1 | 2 | 3% | 24% | 2% | -1 | -17%
COc1cccc(/C=N/c2nc3ccccc3n2C)c1O | 33 | 2% | 0% | 20% | 20* | -13%
Cc1ccc(N2C(N)=C(C#N)C(c3cccs3)C3=C2CC(C)(C)CC3=O)cc1 (stereo not drawn) | -4 | 0% | -23% | 16% | -1 | 1%
O=C(N/N=C/c1cccc2ccccc12)c1cccs1 | 87* | -5% | 0% | 7% | 73* | -36%
N#C/C(=C\c1ccc(-c2ccccc2[N+](=O)[O-])o1)C(N)=O | 4 | 8% | -1% | -13% | -1 | 1%
CC1(C)CC2CC(C)(CN2Cc2c(O)ccc3ccccc23)C1 (stereo not drawn) | 35 | -2% | -1% | 7% | 22 | 11µM*
O=C(Nc1ccc(Br)cc1)c1cc(-c2cccs2)on1 | 114* | -13% | 3% | 4% | 22* | -23%
C=C(C)CN(CC)C(=O)c1ccc(OC2CCN(S(=O)(=O)N(C)C)CC2)cc1 | 55* | -9% | 0% | -6% | 38* | 109%
COc1ccccc1COC(=O)c1cccc(S(=O)(=O)N2CCCC2)c1 | · | -13% | -5% | 20% | · | -19%
COc1cccc(-c2csc(N3CCN(C(=S)Nc4ccccc4C)CC3)n2)c1 | 49* | -2% | -1% | 31% | 18* | -30%

Screening results: PubChem, National Center for Advancing Translational Sciences (NCATS)
